GALK inhibitor: galactokinase (human) inhibition; P51570; AID 1868; Purified GALK, Kinase-Glo residual ATP luminescence; Potency, µM (titrated, usually from 57.5 µM), most hits filed as inhibitors; 270,000 compounds, 0.007% hits
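GALK at 5 nM final was combined with compound, 35 uM ATP and 100 uM galactose in HEPES pH8.0 with MgCl2 and DTT. The reaction ran one hour at room temperature before luminescent ATP detection.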
LDHA block: LDHA (human) enzyme inhibition; 480,000 compounds, 0.15% hits; activity change, % (values are at about 110 or 230 µM); purified LDHA, NADH/diaphorase-resazurin fluorescence; hits give low values; P00338; in the data active means activity change below about -30%; inconclusive means mostly about -25% to -30%
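Remaining NADH was detected by diaphorase (0.133 mg/mL) converting 37 µM resazurin to fluorescent resorufin, read at 0 and 20 minutes. The preceding 5-minute room-temperature reaction used 2 nM LDHA, 0.2 mM sodium pyruvate and 0.06 mM NADH at pH 7.4.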
TrxR1 inh: blocks rat thioredoxin reductase 1 | O89049 | recombinant rTrxR1, NADPH fluorescence consumption, selenite substrate | Potency, µM (titrated, usually from 114 µM), most hits filed as inhibitors | 390,000 compounds, 1% hits | AID 588453; further: nearly all actives have a fitted effect of over 65% in size
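Rat TrxR1 (90 nM in the dispensed reagent) was pre-reduced with 400 uM NADPH for 5 min at room temperature, then incubated with compound for 15 min. After 400 uM selenite was added, NADPH fluorescence (Ex 340/Em 450 nm) was followed for 8 min.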
a7 integrin act: integrin-mediated muscular dystrophy alleviation activation | alpha7betagal myoblasts, beta-gal FDG fluorescence, 48 h | 350,000 compounds, 0.064% hits | Potency, µM (series often up to 38.3 µM), actives largely listed as activators; further: nearly all actives have a fitted effect of over 60% in size
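Alpha7betagal+/- myoblasts (passage 13) were plated 16-24 hr, then exposed to compounds (1:260 dilution of DMSO stock) for 48 hours at 37C. After MPER lysis, β-galactosidase reporter activity was read as FDG fluorescence (ex 480/em 540) after 30 minutes.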
PI4K2A block: blocks human PI4K2A kinase activity. Q9BTU6. purified PI4K2A, ADP-Glo luminescence, 1 h; hits give low values. activity change, negative = inhibition, % at 76.9 µM. 420,000 compounds, 0.13% hits. AID 1346378; in the data active means activity change below about -50%; inconclusive means mostly about -30% to -49%
Target sequence (Q9BTU6 whole entry, looked up): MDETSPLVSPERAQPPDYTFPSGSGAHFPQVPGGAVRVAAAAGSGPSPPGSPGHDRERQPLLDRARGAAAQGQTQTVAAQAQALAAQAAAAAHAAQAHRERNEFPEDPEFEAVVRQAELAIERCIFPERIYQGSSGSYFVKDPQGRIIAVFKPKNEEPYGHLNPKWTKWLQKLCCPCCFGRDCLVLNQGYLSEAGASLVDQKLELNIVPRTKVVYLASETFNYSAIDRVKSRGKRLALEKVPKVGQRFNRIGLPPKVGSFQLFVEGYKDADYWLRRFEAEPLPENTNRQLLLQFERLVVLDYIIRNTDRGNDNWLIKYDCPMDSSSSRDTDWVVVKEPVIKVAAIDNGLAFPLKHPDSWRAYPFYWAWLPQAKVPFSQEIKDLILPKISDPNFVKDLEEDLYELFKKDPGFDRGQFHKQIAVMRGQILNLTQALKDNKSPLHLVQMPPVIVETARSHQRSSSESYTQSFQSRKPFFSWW
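Compounds are screened against recombinant PI4K2A using PI as substrate and ATP, the latter dispensed at 300 microM. Reactions run one hour at ambient temperature before ADP-Glo detection; full inhibition defined by wells lacking enzyme.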
TrxR1 substrate: rat thioredoxin reductase 1 substrate activity | O89049 | purified TrxR1 substrate turnover, NADPH consumption readout | 390,000 compounds, 0.01% hits | Potency, µM (top dose mostly 114 µM) | AID 588456; further: nearly all actives have a fitted effect of over 50% in size
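Rat TrxR1, dispensed at 90 nM, was prereduced with 400 uM NADPH (final) for 5 min at ~22 deg C, then incubated with compound 15 min before 400 uM selenite. A first-read NADPH fluorescence drop versus no-compound background flagged substrates.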
Each line names hits and unclear results; the compound was inactive in the other large screens; ! = a repeat was not active. An excerpt weighted towards active compounds, which were near 1.1% of everything screened. Unless noted, the call rests on the fitted dose curve; in most records, active means well fitted curve in the direction sought with a large enough effect; inconclusive means small, poorly fitted or top-dose-only effect, or another doubt; inactive means no such curve, though single readings can be large; an effect the other way counts as inactive or inconclusive.

O=C(Oc1ccc(=O)n(-c2ccccc2)n1)c1ccc(Cl)cc1	TrxR1 inh inconclusive
Cc1nc(-[n+]2nc(-c3ccncc3)nn2-c2ccccc2)sc1C	PI4K2A block -73.2 (no result: GALK inhibitor, TrxR1 inh, a7 integrin act, TrxR1 substrate)
CC(C)(C)NC(=O)c1cccc(NC(=O)c2ccc(Cl)c(Cl)c2)c1	none (no result: GALK inhibitor, TrxR1 inh, a7 integrin act, PI4K2A block, TrxR1 substrate)
CCS(=O)(=O)Nc1cccc(-c2cn3c(n2)SCC3)c1	a7 integrin act inconclusive
Cc1[nH]n(-c2ccccc2)c(=O)c1-c1ccc(Cl)cc1	none
Cc1ccc(S(=O)(=O)Nc2nc3ccccc3nc2NC2CCCCC2)cc1	none (no result: GALK inhibitor, TrxR1 inh, a7 integrin act, PI4K2A block, TrxR1 substrate)
COc1ccc(C2(CNC(=O)/C=C\c3ccco3)CCCC2)cc1OC	TrxR1 inh 10µM
Cc1cccc(C)c1NC(=O)CCS(=O)(=O)c1cccc2nonc12	none
CC(Sc1nc2ccccc2[nH]1)C(=O)NC(=O)NC(C)(C)C (stereo unspecified)	none (no result: GALK inhibitor, TrxR1 inh, a7 integrin act, PI4K2A block, TrxR1 substrate)
Cc1ccc(C(=O)Nc2nnc(C)s2)o1	a7 integrin act inconclusive
Cc1cccc(NCc2ccc(O)c3ncccc23)c1	TrxR1 inh 0.794µM
Cc1ccc(NC(=O)c2cc(N3C(=O)C=CC3=O)ccc2Cl)cc1C	TrxR1 inh 3.2µM
COC(=O)c1ccc(C2/C(=C(\O)c3ccc4c(c3)OCCO4)C(=O)C(=O)N2CCCN(C)C)cc1 (stereo unspecified)	none
Cc1ccc(OCc2nc(C)c(C(=O)Nc3ccc(C)cc3C)s2)cc1	none (no result: GALK inhibitor, TrxR1 inh, a7 integrin act, PI4K2A block, TrxR1 substrate)
COc1cc(C(C(=O)NC2CCCCC2)N(C(=O)c2snc(C(N)=O)c2N)c2ccc(C)cc2)ccc1O (stereo unspecified)	a7 integrin act 7.94µM
CCCCCCCCCCS(=O)(=O)N/N=C/c1c[nH]c2ccccc12	none (no result: GALK inhibitor, TrxR1 inh, a7 integrin act, PI4K2A block, TrxR1 substrate)
Cc1cc(C(=O)CS(=O)(=O)c2ccc(Cl)cc2)cc(C)c1O	TrxR1 inh 45µM
O=c1[nH]c(CSc2ccc(F)c(Cl)c2)nc2ccsc12	none (no result: GALK inhibitor, TrxR1 inh, a7 integrin act, PI4K2A block, TrxR1 substrate)
COc1cc(/C=N/N2C(=O)CSC2=S)ccc1O	TrxR1 inh 31.6µM
Cc1ccc(/C(O)=C2/C(=O)C(=O)N(CCN3CCOCC3)C2c2ccccn2)cc1 (stereo unspecified)	TrxR1 inh inconclusive
Cc1ccc(/C=C/C(=O)Nc2cccc3cccnc23)o1	TrxR1 inh 50µM
COc1cc(C2CC(=O)Nc3c(C(=O)O)cn(-c4ccc(F)cc4)c32)cc(OC)c1OC (stereo unspecified)	none (no result: GALK inhibitor, TrxR1 inh, a7 integrin act, PI4K2A block, TrxR1 substrate)
CC1CCN(c2nc(-c3ccco3)c3c(c2C#N)CC(C)(C)OC3)CC1	TrxR1 inh 8.91µM
CC1CCN(CC[S-])CC1.O.O.[Cl][Pt]	TrxR1 inh 1.4µM (no result: GALK inhibitor, a7 integrin act, PI4K2A block)
O=C(O)c1cc2c(ncc3c(=O)n(-c4ccccc4)[nH]c32)s1	LDHA block -34.6 (no result: GALK inhibitor, TrxR1 inh, a7 integrin act, TrxR1 substrate)
Cc1nc(-c2ccccc2)sc1C(=O)N1CCCC(C(=O)O)C1 (stereo unspecified)	none (no result: GALK inhibitor, TrxR1 inh, a7 integrin act, PI4K2A block, TrxR1 substrate)
Cc1ccc(S(=O)(=O)CCC(=O)N2CCN(c3ccc([N+](=O)[O-])cc3)CC2)cc1	TrxR1 inh 28.2µM
CCOc1cc(/C=C/c2ccc3ccccc3n2)ccc1O	none (no result: GALK inhibitor, TrxR1 inh, a7 integrin act, PI4K2A block, TrxR1 substrate)
COc1cccc(C(c2c(O)nc(SC)n(C)c2=O)c2c(O)nc(SC)n(C)c2=O)c1	TrxR1 inh inconclusive
O=C(Oc1ccc(=O)n(-c2ccccc2)n1)c1cccc(Cl)c1	TrxR1 inh 3.55µM
CC(C)C(C)NC(=O)CSc1ncnc2ccccc12 (stereo unspecified)	none (no result: GALK inhibitor, TrxR1 inh, a7 integrin act, PI4K2A block, TrxR1 substrate)
CCN(CC)CCN1C(=O)C(=O)/C(=C(/O)c2ccc3c(c2)CC(C)O3)C1c1ccc(OC)cc1 (stereo unspecified)	TrxR1 inh 45µM
COc1ccc(S(=O)(=O)N2CCCN(CC(=O)C(C)(C)C)CC2)cc1	TrxR1 inh 12.6µM
O=C1C(=O)N(CCN2CCOCC2)C(c2ccccn2)/C1=C(/O)c1ccccc1 (stereo unspecified)	TrxR1 inh 18µM
Cc1ccc(S(=O)(=O)Nc2ccc(Nc3nccn4c(-c5ccccc5Oc5ccccc5)cnc34)cc2)cc1	none (no result: GALK inhibitor, TrxR1 inh, a7 integrin act, TrxR1 substrate)
COC(=O)C(C)Oc1ccc2c(=O)c(-c3ccc4c(c3)OCCO4)coc2c1 (stereo unspecified)	LDHA block -34 (no result: GALK inhibitor, TrxR1 inh, a7 integrin act, PI4K2A block, TrxR1 substrate)
Cc1ccc(NC(=O)c2cc(N3C(=O)C=CC3=O)ccc2N2CCOCC2)cc1	TrxR1 inh 0.89µM
COC(=O)N1C(=O)[C@@](c2ccc(OC)cc2)(C(C)C)N1C(=O)OC	TrxR1 inh 28.2µM (no result: GALK inhibitor)
CC(C)c1ccc(N2C(=O)CC(Sc3ncn[nH]3)C2=O)cc1 (stereo unspecified)	TrxR1 inh inconclusive

Source: PubChem BioAssay (National Center for Advancing Translational Sciences (NCATS))
